# Data published in PubChem BioAssay (EPA / NIEHS).
# Inconclusive results are not listed. The source made the active and inactive calls. How the source made its calls: active means hit-call score of the fitted dose curve at least 0.9, where 1 is the maximum; inconclusive means response in the unintended direction; inactive means score below 0.9.
# Biological target: rat CYP2C13, Cyp2c13 (gene 171521) (UniProt P20814)
# Assay: NVS_ADME_rCYP2C13: NovaScreen (NVS) CYP450-related Enzyme Activity (ADME) Assay for rat CYP2C13 (AID 2283121)
# Procedure: NVS_ADME_rCYP2C13 is a biochemical, single-readout assay that uses extracted gene-proteins in a cell-free assay. Measurements were taken 0.75 hour after chemical dosing in a 96-well plate.NVS_ADME_rCYP2C13 is one of one assay component(s) measured or calculated from the NVS_ADME_rCYP2C13 assay. It is designed to make measurements of enzyme activity, a form of enzyme reporter, as detected with fluorescence intensity signals by Fluorescence technology.Data from the assay component NVS_ADME_rCYP2C13 was analyzed into 1 assay endpoint. This assay endpoint, NVS_ADME_rCYP2C13, was analyzed in the positive analysis fitting direction relative to Acetonitrile as the negative control and baseline of activity. Using a type of enzyme reporter, loss-of-signal activity can be used to understand changes in the enzymatic activity as they relate to the gene Cyp2c13. Furthermore, this assay endpoint can be referred to as a primary readout, because this assay has produced multiple assay endpoints where this one serves a enzymatic activity function. To generalize the intended target to other relatable targets, this assay endpoint is annotated to the cyp intended target family, where the subfamily is xenobiotic metabolism.
# Binding assays used specific radioligands (tritiated, iodinated) with non-radioactive competitive displacement ligands in agonist or antagonist protocols (as indicated) and various reference compounds and inhibitors to titrate specific binding to receptors and transporters. Most enzyme assays (CYPs, kinases, phosphatases, proteases, HDACs) used recombinant protein and specific substrates (fluorescence mostly, some colorimetric and radioactive) and inhibitors, followed by a biochemical separation of substrate and product. All assays for the biochemical HTS were initially run in duplicate at a single concentration (10 uM for CYP450 assays and 25 uM for all others). […] Each assay was run with positive and negative controls, and concurrent controls on every plate. The follow-up (secondary) screen tested active chemical-pairs in concentration series, as well as a few additional assays not tested in the primary screen, some selected negative inactives, and several cases re-run in the concentration series for confirmatory purposes.
# Sequence of rat CYP2C13, Cyp2c13 (gene 171521) (P20814 whole entry, looked up): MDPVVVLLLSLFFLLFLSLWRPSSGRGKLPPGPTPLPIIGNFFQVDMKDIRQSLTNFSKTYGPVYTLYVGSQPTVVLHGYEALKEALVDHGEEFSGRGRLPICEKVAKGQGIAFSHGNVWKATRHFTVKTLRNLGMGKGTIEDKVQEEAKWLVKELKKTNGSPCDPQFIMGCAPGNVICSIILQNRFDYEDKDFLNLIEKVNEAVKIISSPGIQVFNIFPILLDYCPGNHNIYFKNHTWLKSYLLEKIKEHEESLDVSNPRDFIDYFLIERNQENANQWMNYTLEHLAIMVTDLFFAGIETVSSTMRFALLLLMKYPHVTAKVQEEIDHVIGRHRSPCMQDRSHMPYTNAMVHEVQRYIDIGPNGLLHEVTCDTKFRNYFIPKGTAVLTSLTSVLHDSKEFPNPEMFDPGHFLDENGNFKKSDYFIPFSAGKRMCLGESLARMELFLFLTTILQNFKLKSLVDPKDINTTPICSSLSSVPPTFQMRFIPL
Compound,outcome,AC50
CCOC(=O)CC(SP(=O)(OC)OC)C(=O)OCC (stereo not given),inactive,–
CCCSP(=O)(OCC)Oc1ccc(Br)cc1Cl (stereo not given),–,9490 nM (active)
CCCOCC(=Nc1ccc(Cl)cc1C(F)(F)F)n1ccnc1,–,966 nM (active)
C[Si](Cn1cncn1)(c1ccc(F)cc1)c1ccc(F)cc1,–,173 nM (active)
CC(=NC#N)N(C)Cc1ccc(Cl)nc1,inactive,–
CCC(=O)Nc1ccc(Cl)c(Cl)c1,–,5420 nM (active)
CC[C@H](C)[C@H]1O[C@]2(C=C[C@@H]1C)C[C@@H]1C[C@@H](C/C=C(\C)[C@@H](O[C@H]3C[C@H](OC)[C@@H](O[C@H]4C[C@H](OC)[C@@H](NC)[C@H](C)O4)[C@H](C)O3)[C@@H](C)/C=C/C=C3\CO[C@@H]4[C@H](O)C(C)=C[C@@H](C(=O)O1)[C@]34O)O2,–,6310 nM (active)
CC(C)=CC1C(C(=O)OCN2C(=O)C3=C(CCCC3)C2=O)C1(C)C (stereo not given),–,8970 nM (active)
CSc1nc(NC(C)C)nc(NC(C)C)n1,–,7910 nM (active)
COc1cccc(C(=O)NN(C(=O)c2cc(C)cc(C)c2)C(C)(C)C)c1C,–,2640 nM (active)
CC(C1CC1)C(O)(Cn1cncn1)c1ccc(Cl)cc1 (stereo not given),–,75.5 nM (active)
FC(F)C(F)(F)OCC(Cn1cncn1)c1ccc(Cl)cc1Cl (stereo not given),–,257 nM (active)
CCOP(=S)(OCC)Oc1ccc([N+](=O)[O-])cc1,–,10000 nM (active)
CC1(C(=O)Nc2ccc(O)c(Cl)c2Cl)CCCCC1,–,1370 nM (active)
C=C(C)[C@H]1Cc2c(ccc3c2O[C@@H]2COc4cc(OC)c(OC)cc4[C@@H]2C3=O)O1,–,2260 nM (active)
